# MITF primary: MITF inhibitors, primary screen, biochemical, AlphaScreen, human; Microphthalmia-associated transcription factor (Homo sapiens), O75030; AlphaScreen MITF homodimerization, bead proximity signal; inhibition, % at 2.6 µM; hit rate 0.91% among 650,000; AID 1259374, 2018; in the data active means inhibition above about 50%;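 further: 0% = vehicle wells with protein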
# GPR151 activ: activators of human GPR151, primary screen, cell-based, PathHunter beta-arrestin, luminescence. G-protein coupled receptor 151 (Homo sapiens), Q8TDV0. PathHunter beta-arrestin GPR151 cells. activation, % at 11.2 µM. hit rate 1% among 650,000. AID 1508602, 2020; in the data active means activation above about 4.9%;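 further: 0% = median of compound wells and 100% = cells with positive control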
# TEAD-YAP inh: TEAD-YAP interaction inhibition, primary screen, TEAD-YAP interaction inhibitor project, luminescence, HEK-TIYL cells | TEAD-Gal4/YAP UAS-luciferase luminescence | hit rate 1.4% among 640,000 | inhibition, % at 9.12 µM | AID 1259422, 2018; in the data active means inhibition above about 32%;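 further: 0% = median of test compound wells and 100% = reference inhibitor wells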
# FBW7 act: FBW7 E3 ligase activators, primary screen, biochemical, AlphaScreen, human. AID 1259310, 2017. AlphaScreen FBW7–phospho-cyclin E peptide binding, activator screen. normalized activity (activation), % at 26.1 µM. hit rate 0.13% among 650,000; in the data active means normalized activity above about 1.9%;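 further: purified mutant Fbw7 with reduced substrate affinity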
# Target sequence (Q969H0 whole entry, looked up): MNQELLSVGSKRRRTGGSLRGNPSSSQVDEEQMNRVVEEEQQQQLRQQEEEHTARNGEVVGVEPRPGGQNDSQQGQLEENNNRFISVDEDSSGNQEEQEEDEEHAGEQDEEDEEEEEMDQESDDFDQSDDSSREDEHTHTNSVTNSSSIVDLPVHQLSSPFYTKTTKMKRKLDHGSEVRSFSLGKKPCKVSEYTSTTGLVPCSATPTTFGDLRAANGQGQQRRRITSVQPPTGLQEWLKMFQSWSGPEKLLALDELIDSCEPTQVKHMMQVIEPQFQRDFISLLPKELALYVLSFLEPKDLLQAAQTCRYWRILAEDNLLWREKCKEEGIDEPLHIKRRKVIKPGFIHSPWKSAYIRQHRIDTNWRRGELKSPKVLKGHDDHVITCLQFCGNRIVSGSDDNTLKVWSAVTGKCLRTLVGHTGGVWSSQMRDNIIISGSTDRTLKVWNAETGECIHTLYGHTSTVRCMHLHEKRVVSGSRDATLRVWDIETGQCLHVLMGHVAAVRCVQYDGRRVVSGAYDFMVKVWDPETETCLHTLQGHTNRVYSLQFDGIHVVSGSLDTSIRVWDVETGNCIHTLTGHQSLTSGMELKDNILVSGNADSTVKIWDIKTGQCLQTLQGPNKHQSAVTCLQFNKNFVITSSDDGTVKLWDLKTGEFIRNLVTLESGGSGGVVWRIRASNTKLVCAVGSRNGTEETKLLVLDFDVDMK
# GPR151 confirm: GPR151 activators, triplicate retest, confirmation, cell-based, PathHunter beta-arrestin, luminescence | GPR151 PathHunter beta-arrestin cells, 90 min; % of EA-reagent control over plate median | 6,700 tested, under 10 active | shares compounds with GPR151 activ | activation, % at 11.2 µM | AID 1508609, 2020;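 active means mean percent activation across replicates above the confirmation screen cutoff of 4.91%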
# GPR119 ag: GPR119 activators in beta-arrestin cells, counter-screen for GPR151 activator project, cell-based, PathHunter beta-arrestin, luminescence, triplicate | shares compounds with GPR151 activ | 90 min; 0 = compound-well median, 100 = enzyme-acceptor control | activation, % at 11.2 µM | hit rate 0.3% among 6,700 | AID 1508611, 2020;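 active means mean percent activation in the counterscreen above 29.09%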;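 further: counterscreen on off-target GPR119 to flag nonselective hits from the GPR151 activator screen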
# The depositor's hits bear a star; . = no result given; ! = not confirmed by another sample. Rows were chosen to be rich in hits. Some 3.4% of all compounds tested hit in one or more screens of this group.
SMILES,MITF primary,GPR151 activ,TEAD-YAP inh,FBW7 act,GPR151 confirm,GPR119 ag
CC(CN1c2ccccc2Sc2ccccc21)N(C)C (centres undefined),-7.3,7.4*!,-6.8,0.0,-0.8,-5.3
COc1ccc(CCNc2cc(-c3ccc(N4CCN(C)CC4)cc3)ncn2)cc1,14.2,6.9*,-15.5,0.0,0.5,1.4
COc1ccc(NS(=O)(=O)c2ccc3c(c2)oc(=O)n3C)cc1,-7.5,2.8,-2.5,-0.1,.,.
O=[N+]([O-])c1ccc(C2(O)NN=C3CCCCCN32)cc1 (centres undefined),-15.0,-2.0,4.7,0.0,.,.
Oc1ccccc1-c1csc(Nc2ccccn2)n1,-8.0,7.6*,-79.5,-0.1,-2.0,-14.5
CCNc1nc(C)cc(NCc2ccccc2)n1,4.7,0.7,-6.7,-0.1,.,.
Cc1ncc(CO)c(/C=N/NC(=O)c2ccccc2O)c1O,48.6,3.5,-3.3,-1.6,.,.
COc1cccc(NC(=O)C(=O)N/N=C(\C)CC(=O)NC2CCCCCCC2)c1,2.7,-3.0,-50.5,0.1,.,.
CCCCOc1cccc(C2C3=C(CC(C)(C)CC3=O)Nc3ccccc3N2C(C)=O)c1 (centres undefined),12.9,0.6,1.7,-0.3,.,.
C/C=C/c1ccc(OCCCN2CC(C)OC(C)C2)c(OC)c1 (centres undefined),49.8,-1.2,-4.1,-0.1,.,.
CN(Cc1ccccc1)C(=O)CSc1nnc(-c2ccccc2)o1,-3.1,-0.6,-28.4,-0.1,.,.
NCCNc1ccc(C(F)(F)F)cc1[N+](=O)[O-],4.8,-0.1,3.2,-0.1,.,.
O=C(CSc1cccc[n+]1[O-])Nc1ccc(S(=O)(=O)N2CCCC2)cc1,-10.3,6.4*,2.6,0.4,0.0,-1.6
Cc1cc(C)c2sc(NC(=O)c3cc4ccccc4o3)nc2n1,7.8,-2.4,-46.2,0.2,.,.
C=C(C)CN(CC)Cc1cc(Cl)ccc1O,-6.0,2.1,2.8,0.2,.,.
COc1ccc(CNC(=O)c2sc3nc(-c4cccs4)ccc3c2N)cc1,1.4,0.3,4.4,1.3,.,.
O=C(c1ccc2c(c1)OCO2)N1CCN(Cc2ccc3c(c2)OCO3)CC1,-3.3,-1.6,-3.8,-0.2,.,.
CC(C)(C)C(=O)Nc1cccc(-c2nc3ncccc3o2)c1,1.3,-1.8,-12.0,-0.1,.,.
COC(=O)C1=C(C)N(c2cccc(OC)c2)C(=O)C1,-17.6,0.9,2.5,-0.1,.,.
CCN(CC)c1nc(NCCc2ccc(O)cc2)nc(Nc2ccccc2)n1,-3.9,-2.1,0.4,-0.1,.,.
O=C1NC2(CCN(Cc3ccc4nccnc4c3)CC2)Oc2ccccc21,-4.8,5.0*,4.0,0.3,-0.8,-11.5
COCC1CCCCN1Cc1nc(-c2ccc(OC)c(OC)c2OC)no1 (centres undefined),-7.8,0.6,-2.1,-0.1,.,.
O=C(Cc1ccc(F)cc1)NCC1(c2cccs2)CCOCC1,14.1,0.5,13.0,0.8,.,.
CN(C)S(=O)(=O)c1cccc(NC(=O)c2nc(Cl)c(Cl)c(Cl)c2Cl)c1,19.5,-0.8,-6.1,0.1,.,.
NC(=O)c1ccccc1NC(=O)c1cc(-c2ccc3c(c2)OCO3)nc2ccccc12,10.1,-2.0,-7.5,0.6,.,.
SMILES,MITF primary,GPR151 activ,TEAD-YAP inh,FBW7 act,GPR151 confirm,GPR119 ag
CC(=O)Nc1ccc(NC(=S)NC(=O)c2ccccc2[N+](=O)[O-])cc1,-20.9,6.4*,-19.8,-0.1,0.0,16.4
COc1ccc(-n2nc3ccc(NC(=O)c4ccccc4OC)cc3n2)cc1,-6.8,0.5,-28.8,-0.1,.,.
CCCCOc1ccc(-c2cc(C(=O)OC)c3ccccc3n2)cc1,2.4,7.5*,-0.3,-0.1,0.1,-9.1
CC1(c2ccc3c(c2)OCCO3)NC(=O)N(Cc2cc(=O)oc3cc4c(cc23)CCC4)C1=O (centres undefined),4.2,6.7*,0.0,-0.1,-0.4,0.3
C=CCn1c(SCC(N)=O)nnc1-c1ccc(Br)cc1,19.4,6.2*,0.5,0.6,-1.2,-10.9
CCOC(=O)/C(C#N)=C/c1c(Oc2ccccc2)nc2ccccn2c1=O,25.6,-0.5,6.4,0.1,.,.
CN1CCN(C(=O)C23CCC(C)(C(=O)C2)C3(C)C)CC1 (centres undefined),-6.0,-0.5,4.7,0.0,.,.
Cc1ccc(C)c(OCCN2CCNCC2)c1,35.3,9.0*,5.8,0.1,0.4,1.6
COc1cccc(NC(=O)C2CCCN2S(=O)(=O)c2cccc3cccnc23)c1 (centres undefined),5.0,7.3*,-21.1,0.2,0.0,-0.2
O=C(CSCc1ccccc1)N1CCN(S(=O)(=O)C2CC2)CC1,11.8,-1.5,-42.1,0.2,.,.
CCOc1ccc(-c2nc(NC(C)=O)c3c(=O)oc4c(OC)cccc4c3n2)cc1,-0.2,9.2*,7.7,-0.2,0.7,11.9
O=C(NCCO)c1cnc(N2CCC(N3CCOCC3)CC2)s1,-3.8,-0.8,-6.1,0.1,.,.
Cc1ccc(OC(=O)c2ccc(N3C(=O)c4cccc([N+](=O)[O-])c4C3=O)cc2)cc1C,-9.2,5.9*,3.9,0.1,0.4,10.6
C=CCc1cccc(Cl)c1OCCN1CCOCC1,-21.8,-1.1,-1.6,0.3,.,.
CCN(CC)S(=O)(=O)c1ccc(N/N=C/c2ccc(O)cc2)nc1,22.3,5.7*,1.8,0.0,0.5,3.4
O=C(CN(CC1CCCO1)C(=O)CCC(=O)Nc1nccs1)NCc1ccccc1 (centres undefined),-0.3,9.4*,2.0,0.0,0.8,4.4
O=C(CN1CCCC(O)C1)N1c2ccccc2Sc2ccc(C(F)(F)F)cc21 (centres undefined),23.4,9.5*,2.1,0.1,-0.1,-4.5
COc1cc(NC(=O)CS(=O)(=O)c2ccc(C)cc2)cc(OC)c1OC,12.5,6.0*,2.5,0.2,-0.2,-9.0
N#Cc1c(NC(=O)Cn2cc([N+](=O)[O-])cn2)sc2c1CCCC2,-0.1,0.4,13.2,-0.1,.,.
COC(=O)C(=Cc1cc(OC)c(O)c([N+](=O)[O-])c1)C(=O)OC,20.5,5.7*,4.2,0.1,0.4,7.9
CN1CCC(=NNC(=O)c2ccc(CN3c4cccc5cccc(c45)S3(=O)=O)cc2)CC1,1.7,6.0*,0.6,0.0,-0.6,0.5
COc1cccc(CC2(CO)CCCN(Cc3cccc(OC)c3OC)C2)c1 (centres undefined),11.8,6.2*,5.7,0.1,-0.1,-5.1
COc1ccc(-c2nc3ncnc(NCCCN4CCCC4=O)c3[nH]2)cn1,-1.2,-0.1,10.4,0.0,.,.
CC(=O)c1ccc(-c2cc(F)cc3c2OC(CNC(=O)c2ccc(=O)oc2)C3)s1 (centres undefined),8.5,-1.2,14.7,-0.1,.,.
COc1cc(/C=N\Nc2cc(=O)n(C)c(=O)n2C)ccc1O,20.8,5.7*,23.7,-0.1,-1.4,-11.2
O=c1[nH]c(N2CCCCC2)nc2c1CCN(CC1CCC=CO1)C2 (centres undefined),-8.1,0.0,-4.5,-0.1,.,.
